# Test results published in paper PMC12350791.
# Key:
# [1] = biological target: Actin, cytoplasmic 1 (UniProt P60709); experiment: cross-linking mass spectrometry
# [2] = biological target: DNA replication licensing factor MCM5 (UniProt P33992); experiment: cross-linking mass spectrometry
# [3] = biological target: Acidic leucine-rich nuclear phosphoprotein 32 family member B (UniProt Q92688); experiment: cross-link between two proteins; cross-linking mass spectrometry
# [4] = biological target: Ankyrin-1 (UniProt P16157); experiment: as above
# [5] = biological target: Centrosomal protein of 85 kDa (UniProt Q6P2H3); experiment: as above
# [6] = biological target: Heterogeneous nuclear ribonucleoprotein K (UniProt P61978); experiment: as above
# [7] = biological target: Filamin-C (UniProt Q14315); experiment: as above
# [8] = biological target: Heterogeneous nuclear ribonucleoprotein A/B (UniProt Q99729); experiment: as above
# [9] = biological target: Heterogeneous nuclear ribonucleoprotein M (UniProt P52272); experiment: as above
# [10] = biological target: Leucine--tRNA ligase, cytoplasmic (UniProt Q9P2J5); experiment: as above
# [11] = biological target: Plastin-1 (UniProt Q14651); experiment: as above
# [12] = biological target: Platelet-activating factor acetylhydrolase IB subunit alpha1 (UniProt Q15102); experiment: as above
# [13] = biological target: Splicing factor 3B subunit 3 (UniProt Q15393); experiment: as above
# [14] = biological target: Tubulin alpha-4A chain (UniProt P68366); experiment: as above
# [15] = biological target: Tubulin beta-2B chain (UniProt Q9BVA1); experiment: as above
# [16] = biological target: Tubulin beta-4B chain (UniProt P68371); experiment: as above
# [17] = biological target: Zincore component SEPHS1 (UniProt P49903); experiment: as above
# [18] = biological target: Heterogeneous nuclear ribonucleoproteins C1/C2 (UniProt P07910); experiment: cross-link between two proteins; affinity purification or IP with mass spectrometry; cross-linking mass spectrometry
# [19] = biological target: Heterogeneous nuclear ribonucleoprotein F (UniProt P52597); experiment: as above
# [20] = biological target: RNA binding motif protein, X-linked-like-1 (UniProt Q96E39); experiment: as above
substance,measurement,setting,value
"Formin-like protein 1, O95466",listed as a hit,[1],yes
"DNA replication licensing factor MCM4, P33991",listed as a hit,[2],yes
"Acidic leucine-rich nuclear phosphoprotein 32 family member A, P39687",listed as a hit,[3],yes
"Spectrin alpha chain, erythrocytic 1, P02549",listed as a hit,[4],yes
"Heat shock protein HSP 90-beta, P08238",listed as a hit,[5],yes
same,listed as a hit,[6],yes
"Filamin-B, O75369",listed as a hit,[7],yes
"Heterogeneous nuclear ribonucleoprotein A1, P09651",listed as a hit,[8],yes
"Matrin-3, P43243",listed as a hit,[9],yes
"Isoleucine--tRNA ligase, cytoplasmic, P41252",listed as a hit,[10],yes
"Plastin-2, P13796",listed as a hit,[11],yes
"Platelet-activating factor acetylhydrolase IB subunit alpha2, P68402",listed as a hit,[12],yes
"Splicing factor 3B subunit 2, Q13435",listed as a hit,[13],yes
"Stathmin, P16949",listed as a hit,[14],yes
"Tubulin alpha-1C chain, Q9BQE3",listed as a hit,[15],yes
"Elongation factor 1-alpha 1, P68104",listed as a hit,[16],yes
"Heterogeneous nuclear ribonucleoprotein D-like, O14979",listed as a hit,[17],yes
same,listed as a hit,[18],yes
"Heterogeneous nuclear ribonucleoproteins C1/C2, P07910",listed as a hit,[19],yes
same,listed as a hit,[20],yes
